Laboratory results taken from PubChem BioAssay (NCI).
About 79,000 compounds went through this panel and 15% of them were active in at least one assay; those are over-represented in the sample as a whole. A number with no mark means an inactive call. Active and inactive are the calls of the source. Rule as the data show it: active = growth inhibition above about 70%; inactive = the rest.

Columns and labels:
[1] = NCI Yeast Anticancer Drug Screen. Data for the wt1 strain (AID 149);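 also: 0% = growth of vehicle-treated wt1 cultures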; conditions: S. cerevisiae wt1 strain (SPY 50644) growth inhibition, stronger effect = higher value
How it was run: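 Measured: growth of wt1 yeast under compound versus vehicle treatment, reported as inhibition.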

[2] = NCI Yeast Anticancer Drug Screen. Data for the rad50EPP+ strain (AID 151);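 also: 0% = growth of vehicle-treated control cultures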; conditions: S. cerevisiae rad50 mutant strain, stronger effect = higher value
How it was run: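 Read-out is yeast growth inhibition relative to vehicle; cells used were the rad50EPP+ strain.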

[3] = NCI Yeast Anticancer Drug Screen. Data for the mgt1 strain (AID 153); conditions: S. cerevisiae mgt1 mutant growth inhibition, stronger effect = higher value
How it was run: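 Measured: inhibition of mgt1 yeast growth by compound, normalized to vehicle-treated cultures.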

[4] = NCI Yeast Anticancer Drug Screen. Data for the rad50 strain (AID 155);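 also: 0% = growth of vehicle-only cultures of the same strain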; conditions: S. cerevisiae rad50 strain growth inhibition, stronger effect = higher value
How it was run: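 Growth of the mutant yeast was measured after compound exposure and referenced to vehicle-treated cultures.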

[5] = NCI Yeast Anticancer Drug Screen. Data for the mec2-1 strain (AID 157); conditions: S. cerevisiae mec2-1 strain, stronger effect = higher value
How it was run: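 Using mec2-1 yeast: add compound, measure growth, express inhibition versus vehicle-treated cultures.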

[6] = NCI Yeast Anticancer Drug Screen. Data for the rad14 strain (AID 159);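 also: 0% = growth of vehicle-treated control cultures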; conditions: S. cerevisiae rad14 strain growth inhibition, stronger effect = higher value
How it was run: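 Here, inhibition of yeast growth was measured after compound exposure, using a strain with a genetic defect in DNA damage repair and vehicle-treated cultures as the reference.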

[7] = NCI Yeast Anticancer Drug Screen. Data for the sgs1 mgt1 strain (AID 161);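 also: 0% = growth of cultures given vehicle only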; conditions: S. cerevisiae sgs1 mgt1 strain, stronger effect = higher value
How it was run: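 This yeast growth screen uses a strain with defined DNA-repair lesions; compound-treated growth is compared with vehicle-treated growth.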

[8] = NCI Yeast Anticancer Drug Screen. Data for the cln2 rad14 strain (AID 165);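 also: 0% = growth equal to vehicle treated cultures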; conditions: S. cerevisiae cln2 rad14 strain, stronger effect = higher value
How it was run: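 Yeast strain cln2 rad14, bearing defects in cell cycle control and DNA repair, serves as the test system; values reflect growth inhibition compared with vehicle.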

[9] = NCI Yeast Anticancer Drug Screen. Data for the bub3 strain (AID 167); conditions: S. cerevisiae bub3 mutant strain, stronger effect = higher value
How it was run: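 Whole-cell yeast assay. The mutant strain was incubated with compounds, and growth inhibition was determined by comparison with vehicle-treated cells.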

[10] = NCI Yeast Anticancer Drug Screen. Data for the wt2 strain (AID 169);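 also: 0% = growth of vehicle-treated yeast cultures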; conditions: S. cerevisiae wt2 strain growth inhibition, stronger effect = higher value
How it was run: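 Treated yeast vs. vehicle-treated yeast: growth inhibition determined.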

[11] = NCI Yeast Anticancer Drug Screen. Data for the mlh1 strain (AID 171);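 also: 0% = growth of vehicle-treated control cultures of the same strain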; conditions: S. cerevisiae mlh1 strain growth inhibition, stronger effect = higher value
How it was run: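 A yeast strain with a defined genetic lesion serves as the test organism. Cultures receive compound or vehicle, and growth is measured.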

[12] = NCI Yeast Anticancer Drug Screen. Data for the sgs1 strain (AID 173);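 also: 0% = growth of vehicle-only control cultures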; conditions: S. cerevisiae sgs1 mutant, stronger effect = higher value
How it was run: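 A genetically defined yeast mutant is incubated with the test compound, and its growth is compared to that of the same strain given vehicle.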

[13] = NCI Yeast Anticancer Drug Screen. Data for the mlh1 rad18 strain (AID 175); conditions: S. cerevisiae mlh1 rad18 strain growth inhibition, stronger effect = higher value
How it was run: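 Steps: expose repair-defective yeast to compound; measure growth; express inhibition against vehicle-treated controls.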

[14] = NCI Yeast Anticancer Drug Screen. Data for the rad18 strain (AID 177); conditions: S. cerevisiae rad18 mutant growth inhibition, stronger effect = higher value
How it was run: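 Measured value is growth inhibition of a yeast strain bearing a DNA repair alteration, referenced to vehicle-treated cells.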

[15] = NCI Yeast Anticancer Drug Screen. Data for the CLN2oe strain (AID 163);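 also: 0% = growth of vehicle-only control cultures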; conditions: S. cerevisiae CLN2oe strain, stronger effect = higher value
How it was run: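 Whole-cell yeast growth assay. A strain engineered for altered cell-cycle control received compound, and inhibition relative to vehicle-treated cultures was recorded.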

[16] = at 5.0 µM (retest, dose inferred, filed as 0.5)
[17] = at 50.0 µM (retest, dose inferred, filed as 5.0)

Compound: CCC(C)C(=O)OCC(=O)c1ccc(-c2ccccc2)cc1 (stereo unspecified)
- growth inhibition ([1]; at 1.2 µM): -1%
- growth inhibition ([1]; at 3.7 µM): -2%
- growth inhibition ([1]; at 11.0 µM): -2%
- growth inhibition ([1]; at 33.0 µM): -5%
- growth inhibition ([1]; at 100.0 µM): -7%
- growth inhibition ([2]; at 1.2 µM): 1%
- growth inhibition ([2]; at 3.7 µM): 3%
- growth inhibition ([2]; at 11.0 µM): 8%
- growth inhibition ([2]; at 33.0 µM): 10%
- growth inhibition ([2]; at 100.0 µM): 9%
- growth inhibition ([3]; at 1.2 µM): 0%
- growth inhibition ([3]; at 3.7 µM): -1%
- growth inhibition ([3]; at 11.0 µM): 1%
- growth inhibition ([3]; at 33.0 µM): -4%
- growth inhibition ([3]; at 100.0 µM): -35%
- growth inhibition ([4]; at 1.2 µM): 0%
- growth inhibition ([4]; at 3.7 µM): 0%
- growth inhibition [4, 16]: 13%
- growth inhibition ([4]; at 11.0 µM): 0%
- growth inhibition ([4]; at 33.0 µM): 1%
- growth inhibition [4, 17]: -8%
- growth inhibition ([4]; at 50.0 µM): -8.9%
- growth inhibition ([4]; at 100.0 µM): -2%
- growth inhibition ([5]; at 1.2 µM): -3%
- growth inhibition ([5]; at 3.7 µM): -2%
- growth inhibition [5, 16]: -3%
- growth inhibition ([5]; at 11.0 µM): -2%
- growth inhibition ([5]; at 33.0 µM): -4%
- growth inhibition [5, 17]: 0%
- growth inhibition ([5]; at 50.0 µM): 2.3%
- growth inhibition ([5]; at 100.0 µM): -6%
- growth inhibition ([6]; at 1.2 µM): -1%
- growth inhibition ([6]; at 3.7 µM): 1%
- growth inhibition ([6]; at 11.0 µM): 5%
- growth inhibition ([6]; at 33.0 µM): 5%
- growth inhibition ([6]; at 100.0 µM): 4%
- growth inhibition [7, 16]: 6%
- growth inhibition [7, 17]: -1%
- growth inhibition ([7]; at 50.0 µM): -3.05%
- growth inhibition [8, 16]: -5%
- growth inhibition [8, 17]: -8%
- growth inhibition ([8]; at 50.0 µM): 2.3%
- growth inhibition ([9]; at 1.2 µM): 25%
- growth inhibition ([9]; at 3.7 µM): 35%
- growth inhibition [9, 16]: 54%
- growth inhibition ([9]; at 11.0 µM): 51%
- growth inhibition ([9]; at 33.0 µM): 68%
- growth inhibition [9, 17]: 74% (active)
- growth inhibition ([9]; at 50.0 µM): 87.2% (active)
- growth inhibition ([9]; at 100.0 µM): 75% (active)
- growth inhibition ([10]; at 1.2 µM): -1%
- growth inhibition ([10]; at 3.7 µM): -2%
- growth inhibition ([10]; at 11.0 µM): -1%
- growth inhibition ([10]; at 33.0 µM): -5%
- growth inhibition ([10]; at 100.0 µM): -6%
- growth inhibition ([11]; at 1.2 µM): 0%
- growth inhibition ([11]; at 3.7 µM): 0%
- growth inhibition ([11]; at 11.0 µM): -4%
- growth inhibition ([11]; at 33.0 µM): -73%
- growth inhibition ([11]; at 100.0 µM): -6%
- growth inhibition ([12]; at 1.2 µM): -1%
- growth inhibition ([12]; at 3.7 µM): -1%
- growth inhibition ([12]; at 11.0 µM): -1%
- growth inhibition ([12]; at 33.0 µM): -3%
- growth inhibition ([12]; at 100.0 µM): -4%
- growth inhibition [13, 16]: -4%
- growth inhibition [13, 17]: 5%
- growth inhibition ([13]; at 50.0 µM): -2.1%
- growth inhibition ([14]; at 1.2 µM): -1%
- growth inhibition ([14]; at 3.7 µM): 2%
- growth inhibition ([14]; at 11.0 µM): 1%
- growth inhibition ([14]; at 33.0 µM): -1%
- growth inhibition ([14]; at 100.0 µM): -5%

Compound: O=[N+]([O-])C(=C(NCc1ccccc1)NCc1ccccc1)C(Cl)=C(Cl)Cl
- growth inhibition ([1]; at 1.2 µM): 1%
- growth inhibition ([1]; at 3.7 µM): 2%
- growth inhibition ([1]; at 11.0 µM): 7%
- growth inhibition ([1]; at 33.0 µM): 10%
- growth inhibition ([1]; at 100.0 µM): 41%
- growth inhibition ([2]; at 1.2 µM): 3%
- growth inhibition ([2]; at 3.7 µM): 18%
- growth inhibition ([2]; at 11.0 µM): 56%
- growth inhibition ([2]; at 33.0 µM): 83% (active)
- growth inhibition ([2]; at 100.0 µM): 85% (active)
- growth inhibition ([3]; at 1.2 µM): -2%
- growth inhibition ([3]; at 3.7 µM): 3%
- growth inhibition ([3]; at 11.0 µM): 5%
- growth inhibition ([3]; at 33.0 µM): 29%
- growth inhibition ([3]; at 100.0 µM): 62%
- growth inhibition ([4]; at 1.2 µM): 1%
- growth inhibition ([4]; at 3.7 µM): 1%
- growth inhibition [4, 16]: -8%
- growth inhibition ([4]; at 11.0 µM): 6%
- growth inhibition ([4]; at 33.0 µM): 13%
- growth inhibition [4, 17]: 57%
- growth inhibition ([4]; at 50.0 µM): 26.6%
- growth inhibition ([4]; at 100.0 µM): 52%
- growth inhibition ([5]; at 1.2 µM): -1%
- growth inhibition ([5]; at 3.7 µM): 0%
- growth inhibition [5, 16]: -7%
- growth inhibition ([5]; at 11.0 µM): 4%
- growth inhibition ([5]; at 33.0 µM): 14%
- growth inhibition [5, 17]: 24%
- growth inhibition ([5]; at 50.0 µM): 23.6%
- growth inhibition ([5]; at 100.0 µM): 54%
- growth inhibition ([6]; at 1.2 µM): -4%
- growth inhibition ([6]; at 3.7 µM): -3%
- growth inhibition ([6]; at 11.0 µM): 1%
- growth inhibition ([6]; at 33.0 µM): 11%
- growth inhibition ([6]; at 100.0 µM): 56%
- growth inhibition [7, 16]: 2%
- growth inhibition [7, 17]: 45%
- growth inhibition ([7]; at 50.0 µM): 66%
- growth inhibition ([15]; at 1.2 µM): -5%
- growth inhibition ([15]; at 3.7 µM): -3%
- growth inhibition ([15]; at 11.0 µM): 6%
- growth inhibition ([15]; at 33.0 µM): 14%
- growth inhibition ([15]; at 100.0 µM): 62%
- growth inhibition [8, 16]: 40%
- growth inhibition [8, 17]: 55%
- growth inhibition ([8]; at 50.0 µM): 64.2%
- growth inhibition ([9]; at 1.2 µM): -5%
- growth inhibition ([9]; at 3.7 µM): -9%
- growth inhibition [9, 16]: 0%
- growth inhibition ([9]; at 11.0 µM): 0%
- growth inhibition ([9]; at 33.0 µM): 5%
- growth inhibition [9, 17]: 42%
- growth inhibition ([9]; at 50.0 µM): 33%
- growth inhibition ([9]; at 100.0 µM): 49%
- growth inhibition ([11]; at 1.2 µM): 4%
- growth inhibition ([11]; at 3.7 µM): 1%
- growth inhibition ([11]; at 11.0 µM): 9%
- growth inhibition ([11]; at 33.0 µM): 25%
- growth inhibition ([11]; at 100.0 µM): 85% (active)
- growth inhibition ([12]; at 1.2 µM): 1%
- growth inhibition ([12]; at 3.7 µM): 7%
- growth inhibition ([12]; at 11.0 µM): 15%
- growth inhibition ([12]; at 33.0 µM): 39%
- growth inhibition ([12]; at 100.0 µM): 83% (active)
- growth inhibition [13, 16]: 12%
- growth inhibition [13, 17]: 83% (active)
- growth inhibition ([13]; at 50.0 µM): 81.5% (active)
